Data taken from the supplement of paper PMC10849652.
The full data set covers some 7,900 targets. This sample favours those with a hit. About 0.6% of all pairs of compound and target were hits. A number with no mark means an inactive call.

Key:
Assay in all cases: log2 fold change, soluble protein after heating vs DMSO (PISA); higher = thermal stabilisation; K562 cells, 10 uM, 30 min; active = over 0.2 and 3.5 SD of the protein, either way, in both replicates (recomputed)
Nexturastat A = compound: CCCCN(Cc1ccc(C(=O)NO)cc1)C(=O)Nc1ccccc1 [Nexturastat A]
Method in brief: (§1)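 For each measurement, 10 μM compound was applied for 30 min to K562 cells at 2×10^6 cells/mL. Aliquots were heated for 3 min across 48°C-58°C, pooled, and extracted in PBS with 0.5% NP-40 at 4°C; the supernatant after 21,000xg for 90 min was soluble protein. This was quantified by TMTpro 16plex LC-MS/MS with channel sums equalised, and thermal stability was reported relative to control samples from duplicates, on a log2 fold-change scale.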

barasertib = compound: CCN(CCCOc1ccc2c(Nc3cc(CC(=O)Nc4cccc(F)c4)[nH]n3)ncnc2c1)CCOP(=O)(O)O [barasertib]
Method in brief: as §1

epoxomicin = compound: CC[C@H](C)[C@@H](C(=O)N[C@@H]([C@@H](C)O)C(=O)N[C@@H](CC(C)C)C(=O)[C@]1(CO1)C)NC(=O)[C@H]([C@@H](C)CC)N(C)C(=O)C [epoxomicin]
Method in brief: as §1

rosiglitazone = compound: CN(CCOC1=CC=C(C=C1)C[C@H]2C(=O)NC(=O)S2)C3=CC=CC=N3 (racemic) [rosiglitazone]
Method in brief: as §1

[1] = compound: CC1=C(C=C(C=C1)NC(=O)C2=CC(=CC=C2)N(C)C)NC(=O)C3=CC=C(C=C3)O
Method in brief: as §1

[2] = compound: CC1=NC(=CC=C1)C2=C(N=C(N2)C(C)(C)C)C3=CC4=NC=CN=C4C=C3
Method in brief: as §1

vemurafenib = compound: CCCS(=O)(=O)Nc1ccc(F)c(C(=O)c2c[nH]c3ncc(-c4ccc(Cl)cc4)cc23)c1F [vemurafenib]
Method in brief: as §1

[3] = compound: CCCc1cc(C)[nH]c(=O)c1CNC(=O)c1cc(-c2ccnc(N3CCN(C)CC3)c2)cc2c1cnn2C(C)C
Method in brief: as §1

[4] = compound: CC[C@@H]1C(=O)N(C)c2cnc(Nc3ccc(C(=O)NC4CCN(C)CC4)cc3OC)nc2N1C1CCCC1
Method in brief: as §1

[5] = compound: CC[C@H](C)N1C=C(C2=C(C=C(C=C21)C3=CN=C(C=C3)N4CCNCC4)C(=O)NCC5=C(C=C(NC5=O)C)C)C
Method in brief: as §1

[6] = compound: CCn1cc(-c2ccnc3[nH]c(-c4cccc(CN(C)C)c4)cc23)c(-c2ccc(NC(=O)N(C)C)cc2)n1
Method in brief: as §1

[7] = compound: CN(C)CC(=O)Nc1ccc2[nH]c(=O)c3ccccc3c2c1
Method in brief: as §1

[8] = compound: CN1C2=C(C3=C1C(=O)N(N=C3)CC4=CC(=CC=C4)N)SC(=C2)S(=O)C
Method in brief: as §1

[9] = compound: CN1CCC(CNc2ccc3ncc(-c4cccc(OC(F)(F)F)c4)n3n2)CC1
Method in brief: as §1

[10] = compound: CC1=C(C=C(C=C1)NC(=O)C2=CC(=CC=C2)C(C)(C)C#N)NC3=CC4=C(C=C3)N=CN(C4=O)C
Method in brief: as §1

[11] = compound: CC1=CC=C(C=C1)SC2=C3C=C(SC3=CN=C2)C(=O)N
Method in brief: as §1

[12] = compound: CCCS(=O)(=O)Nc1ccc(F)c(C(=O)c2c[nH]c3ncc(Cl)cc23)c1F
Method in brief: as §1

givinostat = compound: CCN(CC)Cc1ccc2cc(COC(=O)Nc3ccc(C(=O)NO)cc3)ccc2c1 [givinostat]
Method in brief: as §1

volasertib = compound: CC[C@@H]1C(=O)N(C)c2cnc(Nc3ccc(C(=O)N[C@H]4CC[C@H](N5CCN(CC6CC6)CC5)CC4)cc3OC)nc2N1C(C)C [volasertib]
Method in brief: as §1

[13] = compound: CCn1c(C(=O)N(C2CC2)C2CC2)cc2c3c(ncn3C)c(Nc3cc(C)n(C)n3)nc21
Method in brief: as §1

Chain of UniProt Q04637 (Q04637 whole entry, looked up): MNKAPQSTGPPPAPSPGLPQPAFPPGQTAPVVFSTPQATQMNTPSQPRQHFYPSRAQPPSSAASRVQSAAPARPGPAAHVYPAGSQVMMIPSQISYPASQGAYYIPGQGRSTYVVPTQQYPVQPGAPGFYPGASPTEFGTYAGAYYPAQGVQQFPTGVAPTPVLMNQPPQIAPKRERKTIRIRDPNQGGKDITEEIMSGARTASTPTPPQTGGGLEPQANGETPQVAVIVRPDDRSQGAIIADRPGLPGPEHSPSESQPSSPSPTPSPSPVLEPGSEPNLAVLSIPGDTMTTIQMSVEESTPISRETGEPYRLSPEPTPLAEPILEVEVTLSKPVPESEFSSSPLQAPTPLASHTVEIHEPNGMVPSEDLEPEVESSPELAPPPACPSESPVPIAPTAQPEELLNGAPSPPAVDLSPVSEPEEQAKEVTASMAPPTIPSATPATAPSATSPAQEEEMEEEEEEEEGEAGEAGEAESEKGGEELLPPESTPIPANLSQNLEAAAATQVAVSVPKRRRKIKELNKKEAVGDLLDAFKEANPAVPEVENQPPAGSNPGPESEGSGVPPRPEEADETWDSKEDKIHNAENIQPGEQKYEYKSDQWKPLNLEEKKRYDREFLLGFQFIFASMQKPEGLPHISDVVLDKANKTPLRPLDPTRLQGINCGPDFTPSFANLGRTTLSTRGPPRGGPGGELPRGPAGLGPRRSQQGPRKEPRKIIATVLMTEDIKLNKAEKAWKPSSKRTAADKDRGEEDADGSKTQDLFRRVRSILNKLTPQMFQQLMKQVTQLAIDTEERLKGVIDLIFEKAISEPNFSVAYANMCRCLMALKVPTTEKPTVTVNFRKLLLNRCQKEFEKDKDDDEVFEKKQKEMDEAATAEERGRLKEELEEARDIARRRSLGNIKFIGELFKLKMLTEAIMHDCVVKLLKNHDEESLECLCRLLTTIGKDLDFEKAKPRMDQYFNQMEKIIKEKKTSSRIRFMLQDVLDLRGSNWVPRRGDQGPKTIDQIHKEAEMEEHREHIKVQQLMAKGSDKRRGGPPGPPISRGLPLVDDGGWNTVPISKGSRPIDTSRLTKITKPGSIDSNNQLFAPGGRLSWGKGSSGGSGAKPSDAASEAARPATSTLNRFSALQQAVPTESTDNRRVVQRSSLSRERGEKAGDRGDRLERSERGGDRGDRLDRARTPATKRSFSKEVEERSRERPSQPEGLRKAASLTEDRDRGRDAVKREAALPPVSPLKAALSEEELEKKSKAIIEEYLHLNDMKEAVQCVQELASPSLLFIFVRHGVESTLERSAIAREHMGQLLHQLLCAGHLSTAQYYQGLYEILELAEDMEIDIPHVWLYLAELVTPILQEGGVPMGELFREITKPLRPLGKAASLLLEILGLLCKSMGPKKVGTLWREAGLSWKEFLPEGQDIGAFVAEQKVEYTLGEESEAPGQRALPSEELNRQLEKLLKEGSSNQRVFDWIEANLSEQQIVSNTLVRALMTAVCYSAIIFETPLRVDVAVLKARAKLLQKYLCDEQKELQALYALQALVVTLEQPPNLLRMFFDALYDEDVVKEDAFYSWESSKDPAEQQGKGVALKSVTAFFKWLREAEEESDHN
Chain of UniProt Q9H777 (Q9H777 whole entry, looked up): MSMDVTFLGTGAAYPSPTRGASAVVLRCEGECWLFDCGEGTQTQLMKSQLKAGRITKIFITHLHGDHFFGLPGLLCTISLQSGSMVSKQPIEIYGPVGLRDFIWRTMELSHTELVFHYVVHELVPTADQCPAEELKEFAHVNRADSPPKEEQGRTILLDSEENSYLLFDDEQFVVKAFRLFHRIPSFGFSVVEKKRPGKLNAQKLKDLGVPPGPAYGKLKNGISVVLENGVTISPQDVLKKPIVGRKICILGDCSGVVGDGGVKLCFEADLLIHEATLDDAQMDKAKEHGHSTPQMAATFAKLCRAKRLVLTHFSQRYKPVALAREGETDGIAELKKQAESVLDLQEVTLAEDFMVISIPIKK
Chain of UniProt Q6P1L5 (Q6P1L5 whole entry, looked up): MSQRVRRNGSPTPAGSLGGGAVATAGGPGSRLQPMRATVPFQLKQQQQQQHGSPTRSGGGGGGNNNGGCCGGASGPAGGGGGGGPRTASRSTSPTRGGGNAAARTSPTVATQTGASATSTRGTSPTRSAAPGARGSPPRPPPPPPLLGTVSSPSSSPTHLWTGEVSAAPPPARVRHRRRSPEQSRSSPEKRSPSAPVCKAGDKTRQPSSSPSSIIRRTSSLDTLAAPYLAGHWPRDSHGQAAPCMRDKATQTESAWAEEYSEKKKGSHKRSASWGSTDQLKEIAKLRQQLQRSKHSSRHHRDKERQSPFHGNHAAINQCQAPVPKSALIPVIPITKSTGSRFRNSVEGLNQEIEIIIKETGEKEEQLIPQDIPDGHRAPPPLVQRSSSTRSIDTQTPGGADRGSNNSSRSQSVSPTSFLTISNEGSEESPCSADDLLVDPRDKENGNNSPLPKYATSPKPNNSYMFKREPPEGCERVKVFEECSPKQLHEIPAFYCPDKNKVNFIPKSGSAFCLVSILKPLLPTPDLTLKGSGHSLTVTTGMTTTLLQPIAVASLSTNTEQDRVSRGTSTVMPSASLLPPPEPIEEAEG
Chain of UniProt Q8NDI1 (Q8NDI1 whole entry, looked up): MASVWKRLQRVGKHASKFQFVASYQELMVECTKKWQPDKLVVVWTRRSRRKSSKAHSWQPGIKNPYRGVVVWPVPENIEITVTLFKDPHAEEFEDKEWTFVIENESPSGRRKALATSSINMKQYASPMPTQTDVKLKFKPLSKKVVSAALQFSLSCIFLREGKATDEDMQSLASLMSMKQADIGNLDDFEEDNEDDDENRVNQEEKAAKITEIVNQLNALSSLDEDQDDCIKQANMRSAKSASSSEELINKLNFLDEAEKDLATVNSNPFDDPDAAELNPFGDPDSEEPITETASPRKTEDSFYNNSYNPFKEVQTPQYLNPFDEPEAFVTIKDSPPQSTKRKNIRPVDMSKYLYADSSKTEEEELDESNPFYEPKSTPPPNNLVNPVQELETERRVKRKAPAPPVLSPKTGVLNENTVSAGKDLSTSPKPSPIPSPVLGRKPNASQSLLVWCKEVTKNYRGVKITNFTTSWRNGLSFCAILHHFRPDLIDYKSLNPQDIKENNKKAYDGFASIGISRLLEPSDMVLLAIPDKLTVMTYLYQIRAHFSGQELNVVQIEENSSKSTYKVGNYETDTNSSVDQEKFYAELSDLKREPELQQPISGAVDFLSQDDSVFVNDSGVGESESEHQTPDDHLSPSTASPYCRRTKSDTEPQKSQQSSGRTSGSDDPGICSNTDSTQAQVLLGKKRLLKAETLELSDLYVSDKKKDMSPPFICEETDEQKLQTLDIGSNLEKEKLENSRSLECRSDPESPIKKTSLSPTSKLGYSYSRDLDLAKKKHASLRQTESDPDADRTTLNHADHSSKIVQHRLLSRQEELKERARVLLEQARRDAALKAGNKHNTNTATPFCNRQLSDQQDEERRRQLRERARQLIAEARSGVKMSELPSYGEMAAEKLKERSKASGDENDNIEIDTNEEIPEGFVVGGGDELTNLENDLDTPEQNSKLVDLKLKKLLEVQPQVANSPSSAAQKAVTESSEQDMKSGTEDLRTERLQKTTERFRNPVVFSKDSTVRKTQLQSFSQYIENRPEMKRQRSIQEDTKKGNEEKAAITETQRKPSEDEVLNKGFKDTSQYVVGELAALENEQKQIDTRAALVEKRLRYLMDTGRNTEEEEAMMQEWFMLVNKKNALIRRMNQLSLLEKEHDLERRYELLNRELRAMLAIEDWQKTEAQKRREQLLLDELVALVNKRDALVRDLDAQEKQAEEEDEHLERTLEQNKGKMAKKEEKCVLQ
Chain of UniProt Q8TEH3 (Q8TEH3 whole entry, looked up): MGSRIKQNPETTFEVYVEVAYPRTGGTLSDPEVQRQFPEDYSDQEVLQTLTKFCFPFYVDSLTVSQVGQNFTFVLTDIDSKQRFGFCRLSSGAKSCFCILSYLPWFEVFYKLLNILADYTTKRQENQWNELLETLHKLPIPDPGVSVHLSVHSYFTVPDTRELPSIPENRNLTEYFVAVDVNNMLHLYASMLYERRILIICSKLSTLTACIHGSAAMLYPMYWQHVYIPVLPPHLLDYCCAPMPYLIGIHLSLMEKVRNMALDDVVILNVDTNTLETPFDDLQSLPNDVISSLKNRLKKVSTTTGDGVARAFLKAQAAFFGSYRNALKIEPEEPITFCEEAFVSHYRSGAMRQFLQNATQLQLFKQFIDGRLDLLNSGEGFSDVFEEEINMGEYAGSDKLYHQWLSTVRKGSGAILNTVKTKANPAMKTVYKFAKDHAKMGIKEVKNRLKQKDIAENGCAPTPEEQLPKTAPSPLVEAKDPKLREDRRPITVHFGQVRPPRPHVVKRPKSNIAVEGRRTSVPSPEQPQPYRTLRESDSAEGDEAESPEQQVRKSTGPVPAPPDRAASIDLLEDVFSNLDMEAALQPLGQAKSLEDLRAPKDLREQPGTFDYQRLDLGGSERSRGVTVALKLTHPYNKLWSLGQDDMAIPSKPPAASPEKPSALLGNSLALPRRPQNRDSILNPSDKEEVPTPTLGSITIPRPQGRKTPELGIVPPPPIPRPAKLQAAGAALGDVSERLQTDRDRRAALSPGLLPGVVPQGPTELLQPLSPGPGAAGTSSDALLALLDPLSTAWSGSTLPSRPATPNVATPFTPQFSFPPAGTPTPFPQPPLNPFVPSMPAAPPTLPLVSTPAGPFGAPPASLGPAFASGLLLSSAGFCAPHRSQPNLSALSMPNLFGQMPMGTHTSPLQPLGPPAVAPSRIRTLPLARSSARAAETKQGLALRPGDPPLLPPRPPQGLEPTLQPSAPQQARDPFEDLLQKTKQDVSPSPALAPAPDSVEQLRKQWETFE
Chain of UniProt Q4LDG9 (Q4LDG9 whole entry, looked up): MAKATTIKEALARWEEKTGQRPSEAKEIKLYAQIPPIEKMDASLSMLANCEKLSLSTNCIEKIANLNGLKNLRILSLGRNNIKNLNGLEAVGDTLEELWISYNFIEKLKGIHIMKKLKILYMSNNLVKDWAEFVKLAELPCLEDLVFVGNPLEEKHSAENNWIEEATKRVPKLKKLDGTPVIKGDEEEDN

Target	log2 fold change (Nexturastat A)	log2 fold change (barasertib)	log2 fold change (epoxomicin)	log2 fold change (rosiglitazone)	log2 fold change [1]	log2 fold change [2]	log2 fold change (vemurafenib)	log2 fold change [3]	log2 fold change [4]	log2 fold change [5]	log2 fold change [6]	log2 fold change [7]	log2 fold change [8]	log2 fold change [9]	log2 fold change [10]	log2 fold change [11]	log2 fold change [12]	log2 fold change (givinostat)	log2 fold change (volasertib)	log2 fold change [13]
EPHX2 (UniProt E5RI53)	0.029	0.094	-0.199	-0.248	–	–	–	–	–	–	–	–	–	–	–	–	–	–	–	–
FAM160A2 isoform 2 (UniProt Q8N612)	-0.066	0.109	-0.177	-0.046	0.134	0.016	-0.164	-0.172	-0.074	-0.048	0.06	0.052	0.287	-0.258	–	–	–	–	–	–
CTSS (UniProt P25774)	–	–	–	–	-0.045	-0.068	-0.053	–	-0.027	–	0.126	-0.021	0.051	-0.034	0.032	–	–	–	–	–
ENTR1 (UniProt Q96C92)	–	–	–	–	–	–	0.06	–	–	–	–	-0.107	0.183	–	–	-0.091	-0.105	0.062	0.167	-0.03
DNAL1 (UniProt Q4LDG9)	-0.135	0.012	0.082	-0.683	0.049	0.069	0.013	–	–	–	–	0.103	-0.256	–	–	–	–	–	–	–
DERPC (UniProt P0CG12)	–	0.012	–	0.04	-0.052	0.005	0.07	-0.029	0.127	-0.051	0.197	0.053	0.519 (active)	0.025	–	–	–	0.454 (active)	–	0
F2RL3 (UniProt Q96RI0)	–	–	–	–	0.032	–	-0.156	–	–	–	–	0.012	-0.002	–	–	0.053	0.035	-0.06	0.076	0.074
FAM117B (UniProt Q6P1L5)	0.394	–	0.021	–	-0.035	-0.126	0.043	–	-0.054	–	0.012	0.11	-0.072	0.017	–	–	–	0.212	–	-0.211
DPYSL2 (UniProt Q16555)	-0.176	0	0.129	0.039	–	0.033	-0.056	-0.065	0.055	0.014	-0.073	0.11	-0.058	-0.067	-0.056	0.03	-0.002	0.03	-0.037	-0.071
EIF3J isoform 2 (UniProt O75822)	0.048	-0.071	0.025	-0.038	–	-0.02	-0.17	-0.613	–	-0.079	–	0.076	0.133	–	-0.1	0.032	-0.062	-0.129	0.031	0.03
CYP24A1 (UniProt Q07973)	–	-0.146	–	-0.205	0.051	-0.306	-0.198	-0.183	0.252	-0.209	0.065	-0.175	0.288	0.198	–	-0.039	-0.057	0.233	0.379	-0.126
EIF4G1 (UniProt Q04637)	–	–	–	–	–	–	-0.071	–	–	–	0.062	0	0.224	-0.552 (active)	–	–	–	–	–	–
DCAF12 (UniProt Q5T6F0)	–	–	–	–	–	–	–	0.08	-0.132	–	-0.141	–	–	0.197	-0.136	–	–	–	–	–
DENND1A isoform 6 (UniProt Q8TEH3)	–	0.293	–	-0.041	–	-0.009	-0.119	–	–	–	–	0.112	–	–	–	0.025	0.114	–	-0.856 (active)	–
DCAF4 (UniProt Q8WV16)	-0.132	–	0.041	–	0.072	–	–	-0.061	0.03	-0.075	0.147	–	0.128	-0.086	0.03	–	–	–	–	–
EHBP1 (UniProt Q8NDI1)	–	–	–	–	–	–	–	-0.028	-0.155	–	0.011	–	–	0.015	–	–	–	–	–	–
DOLPP1 (UniProt Q86YN1)	–	0.057	–	-0.034	0.012	0.026	-0.057	-0.018	-0.062	-0.052	–	0.133	–	–	–	-0.094	-0.042	-0.027	-0.008	-0.129
ENTPD7 (UniProt Q9NQZ7)	0.047	-0.009	0.032	0.061	–	0.142	–	-0.068	-0.204	0.08	–	–	-0.021	–	-0.033	0.012	-0.1	0	-0.233	0.032
ELAC1 (UniProt Q9H777)	0.011	–	-0.002	–	–	-0.049	-0.017	–	-0.067	0.046	-0.488 (active)	0	0.079	-0.227	0.003	-0.051	0.007	-0.023	0.055	-0.073
DHPS (UniProt M0R1T2)	–	0.11	–	-0.057	–	–	–	–	–	–	–	–	–	–	0.118	–	–	–	–	–
